PubChem BioAssay (Tox21)
Inconclusive results are not listed. Where a call stands in place of a potency, no number is given. A number with no mark means an inactive call. Active and inactive are the calls of the source. Unless noted, calls follow the shape of the dose curve; as a rule, active = well fitted curve in the direction sought with a large enough effect in the repeat runs; inconclusive = weak or mixed curves; inactive = no such curve, though single readings can be large; an effect the other way counts as inactive or inconclusive.

What was measured:
[1] = qHTS assay to identify small molecule antagonists of the retinoid-related orphan receptor gamma (ROR-gamma) signaling pathway - cell viability counter screen (AID 1159520); also: nearly all actives have a fitted effect of over 50% in size; also: potency is read from the fitted curve at half-maximal effect
How it was run: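 Tet-on ROR gamma CHO cells (1,000/well) were plated 4 hr, given compounds in DMSO for 2 hr at 37 C, then induced with 1 uM final doxycycline for 16 hr. Viability was read as ATP by CellTiter-Glo luminescence after 30 min.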

[2] = target: Nuclear receptor ROR-gamma (Homo sapiens) (UniProt P51449); test: qHTS assay to identify small molecule antagonists of the retinoid-related orphan receptor gamma (ROR-gamma) signaling pathway (AID 1159521; also: nearly all actives have a fitted effect of over 50% in size; also: potency is read from the fitted curve at half-maximal effect;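 as to activity change, negative = inhibition: CHO cells with doxycycline inducible ROR-gamma driving an RORE luciferase reporter; top concentration of the series differs between compounds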)
How it was run: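 Readout: ONE-Glo luciferase luminescence, 30 min at room temperature. System: Tet-on RORγ CHO, RORE-LUC. Sequence: compound 2 h, doxycycline 1 uM final, 16 h at 37 C.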

[3] = qHTS assay to identify small molecule agonists of the AP-1 signaling pathway - cell viability counter screen (AID 1159525; calls by dose curve; also: nearly all actives have a fitted effect of over 55% in size; also: potency is read from the fitted curve at half-maximal effect)
How it was run: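 ME-180 AP-1-bla, 2500 cells/well, Opti-MEM + 0.5% dialyzed FBS; overnight 37 °C; cpd 15-pt titration, 5 h 37 °C; CellTiter-Glo 30 min RT; luminescence read; normalised to TOAB and DMSO controls.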

[4] = qHTS assay to identify small molecule agonists of the AP-1 signaling pathway (AID 1159526; calls by dose curve)
[5] = target: Retinoic acid receptor RXR-alpha (Homo sapiens) (UniProt P19793); test: qHTS assay to identify small molecule agonists of the RXR signaling pathway (AID 1159527; calls by dose curve; also: nearly all actives have a fitted effect of over 35% in size)
Chain of Retinoic acid receptor RXR-alpha (Homo sapiens) (P19793 whole entry, looked up): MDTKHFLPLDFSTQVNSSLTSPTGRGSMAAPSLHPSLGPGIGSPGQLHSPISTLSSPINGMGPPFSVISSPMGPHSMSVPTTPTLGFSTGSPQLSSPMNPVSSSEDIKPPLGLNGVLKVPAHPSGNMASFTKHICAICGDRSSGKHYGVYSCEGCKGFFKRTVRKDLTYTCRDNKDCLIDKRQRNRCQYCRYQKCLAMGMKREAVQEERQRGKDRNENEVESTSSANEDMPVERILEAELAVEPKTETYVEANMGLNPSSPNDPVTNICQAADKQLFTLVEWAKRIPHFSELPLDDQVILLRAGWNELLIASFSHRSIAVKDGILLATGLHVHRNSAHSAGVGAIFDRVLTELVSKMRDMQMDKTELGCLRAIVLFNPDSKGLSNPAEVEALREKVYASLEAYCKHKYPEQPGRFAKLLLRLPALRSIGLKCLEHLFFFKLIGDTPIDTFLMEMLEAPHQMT
How it was run: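 Reporter activation is measured as beta-lactamase activity via FRET substrate cleavage (emission 460/530 nm) in HEK 293T cells expressing an RXR-alpha-driven bla construct, following 16 hr compound exposure at 37 C.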

[6] = qHTS assay to identify small molecule agonists of the RXR signaling pathway - cell viability counter screen (AID 1159529); also: nearly all actives have a fitted effect of over 50% in size; also: potency is read from the fitted curve at half-maximal effect; as to activity change, negative = cytotoxicity: series mostly up to about 77 µM
How it was run: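 Tox21 10K compounds were tested for cytotoxicity against GeneBLAzer RXR-alpha HEK 293T cells grown in 2% charcoal-stripped FBS. Exposure lasted 16 hr at 37 C, 5% CO2; viability read by CellTiter-Glo luminescence.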

[7] = qHTS assay to identify small molecule antagonists of the retinoid acid receptor (RAR) signaling pathway - cell viability counter screen (AID 1159551); also: nearly all actives have a fitted effect of over 35% in size; also: potency is read from the fitted curve at half-maximal effect
How it was run: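 Seed C3RL4 cells; next day add compound, then retinol to 1 uM final; incubate 6 h at 37 C; add CellTiter-Glo; read luminescence after 30 min at RT.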

[8] = qHTS assay to identify small molecule antagonists of the retinoic acid receptor (RAR) signaling pathway (AID 1159552; also: nearly all actives have a fitted effect of over 50% in size; also: potency is read from the fitted curve at half-maximal effect)
How it was run: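 Overnight-plated C3RL4 reporter cells get compound, then retinol to 1 uM final; plates sit 6 hr at 37 C, 5% CO2. A luciferase reagent is added and light output recorded after 30 min at room temperature.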

[9] = qHTS assay to identify small molecule antagonists of the estrogen related receptor (ERR) signaling pathway from Tox21 library - cell viability counter screen (AID 1224834); also: nearly all actives have a fitted effect of over 30% in size; also: potency is read from the fitted curve at half-maximal effect
How it was run: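 CellTiter-Fluor fluorescence measured; ERR cells; 17.5 h compound incubation at 37 C; 30 min reagent step.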

[10] = qHTS assay to identify small molecule antagonists of the vitamin D receptor (VDR) signaling pathway - cell viability counter screen (AID 743225); also: nearly all actives have a fitted effect of over 50% in size
How it was run: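 Cytotoxicity toward the VDR-bla HEK 293T line was scored by ATP-based CellTiter-Glo luminescence, read in the wells already used for the beta-lactamase readout after 16 h compound treatment under 3 nM 1-alpha,25-dihydroxyvitamin D3 stimulation.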

[11] = qHTS assay to identify small molecule agonists of the retinoic acid receptor (RAR) signaling pathway (AID 1159553)
How it was run: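 Activation of retinol signaling was monitored via a RARE luciferase reporter in C3RL4 cells. After 6 hr compound treatment at 37 C, detection reagent was added for 30 min at room temperature before luminescence reading.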

CCS(=O)(=O)c1cccnc1S(=O)(=O)NC(=O)Nc1nc(OC)cc(OC)n1
Potency [1]: inactive
Potency [2]: inactive
Potency [3]: inactive
Potency [4]: inactive
outcome [5]: inactive
Potency [6]: inactive
Potency [7]: inactive
Potency [8]: inactive
Potency [9]: inactive

ClC1=C(Cl)[C@]2(Cl)[C@@H]3[C@@H](Cl)[C@H](Cl)C[C@@H]3[C@@]1(Cl)C2(Cl)Cl
Potency [1]: inactive
Potency [2]: inactive
Potency [3]: inactive
Potency [4]: inactive
outcome [5]: inactive
Potency [6]: inactive
Potency [7]: inactive
Potency [8]: inactive
Potency [9]: inactive

CC(=O)c1ccc(-c2ccccc2)cc1
Potency [1]: inactive
Potency [2]: inactive
Potency [3]: inactive
Potency [4]: inactive
outcome [5]: inactive
Potency [6]: inactive
Potency [7]: inactive
Potency [8]: inactive
Potency [9]: inactive

CC(=[OH+])/C=C(/C)[O-].CC(=[OH+])/C=C(\C)[O-].CC(=[OH+])/C=C(\C)[O-].[Al]
Potency [1]: inactive
Potency [2]: inactive
Potency [3]: inactive
Potency [4]: inactive
outcome [5]: inactive
Potency [6]: inactive
Potency [7]: inactive
Potency [9]: inactive

O=C1C=CC(=O)c2ccccc21
Potency [1]: 3.44 µM (active)
Potency [2]: 1.54 µM (active)
Potency [3]: 15.5 µM (active)
Potency [6]: 9.77 µM (active)
Potency [7]: 15.4 µM (active)
Potency [8]: 27.3 µM (active)
Potency [9]: 61.1 µM (active)

COP(=O)(CCC(=O)NCO)OC
Potency [1]: inactive
Potency [2]: inactive
Potency [3]: inactive
Potency [4]: inactive
outcome [5]: inactive
Potency [6]: inactive
Potency [8]: inactive
Potency [9]: inactive

Nc1ccc(Cl)cc1C(=O)c1ccccc1
Potency [1]: inactive
Potency [2]: inactive
Potency [3]: inactive
outcome [5]: inactive
Potency [6]: inactive

C=CCOC(N)=O
Potency [1]: inactive
Potency [2]: inactive
Potency [3]: inactive
Potency [4]: inactive
outcome [5]: inactive
Potency [6]: inactive
Potency [8]: inactive
Potency [9]: inactive

N#C/C=C/c1ccccc1
Potency [1]: inactive
Potency [2]: inactive
Potency [3]: inactive
Potency [4]: inactive
outcome [5]: inactive
Potency [6]: inactive
Potency [7]: inactive
Potency [8]: inactive
Potency [9]: inactive

CC(Cl)CN(C)C (stereo not drawn)
Potency [1]: inactive
Potency [2]: inactive
Potency [3]: inactive
Potency [6]: inactive
Potency [7]: inactive
Potency [8]: inactive
Potency [9]: inactive

CCc1ccccc1C
Potency [1]: inactive
Potency [2]: inactive
Potency [3]: inactive
Potency [4]: inactive
outcome [5]: inactive
Potency [7]: inactive
Potency [8]: inactive
Potency [9]: inactive

Clc1ccc(-c2ccc(Cl)c(Cl)c2Cl)c(Cl)c1Cl
Potency [10]: inactive
Potency [1]: inactive
Potency [2]: inactive
Potency [3]: inactive
Potency [4]: inactive
Potency [7]: inactive
Potency [8]: inactive
Potency [11]: inactive
Potency [9]: inactive

O=C(Cl)c1ccc(Cl)cc1
Potency [1]: inactive
Potency [2]: inactive
Potency [3]: inactive
Potency [4]: inactive
outcome [5]: inactive
Potency [6]: inactive
Potency [7]: inactive
Potency [8]: inactive
Potency [9]: inactive

COc1ccc([N+](=O)[O-])cc1O
Potency [1]: inactive
Potency [2]: inactive
Potency [3]: inactive
Potency [4]: inactive
outcome [5]: inactive
Potency [6]: inactive
Potency [8]: inactive
Potency [9]: inactive

Brc1c(Br)c(Br)c(Oc2c(Br)c(Br)c(Br)c(Br)c2Br)c(Br)c1Br
activity, negative = cytotoxicity [1]: -0.215% [at 19 µM]
activity change, negative = inhibition [2]: 5.56% [at 19 µM]
viability change, negative = cytotoxic [3]: 2.51% [at 15.8 µM]
activation [4]: 8.87% [at 15.8 µM]
activation [5]: 5.85% [at 15.8 µM]
activity change, negative = cytotoxicity [7]: 2.15% [at 19 µM]
activity, negative = inhibition [8]: -8.07% [at 19 µM]
viability change, negative = cytotoxic [9]: 0.115% [at 19 µM]

N#CCc1ccc(Cl)cc1
Potency [1]: inactive
Potency [2]: inactive
Potency [3]: inactive
Potency [4]: inactive
outcome [5]: inactive
Potency [8]: inactive
Potency [9]: inactive

C=CC(=O)N(C)C
Potency [1]: inactive
Potency [2]: inactive
Potency [3]: inactive
Potency [4]: inactive
outcome [5]: inactive
Potency [6]: inactive
Potency [7]: inactive
Potency [9]: inactive

O=[N+]([O-])c1cc(Cl)ccc1Cl
Potency [1]: inactive
Potency [2]: inactive
Potency [3]: inactive
Potency [4]: inactive
outcome [5]: inactive
Potency [6]: inactive
Potency [7]: inactive
Potency [8]: inactive
Potency [9]: inactive

Nc1ccc([N+](=O)[O-])cc1Cl
Potency [1]: inactive
Potency [2]: inactive
Potency [3]: inactive
Potency [4]: inactive
outcome [5]: inactive
Potency [6]: inactive
Potency [8]: inactive

Clc1ccc(-c2ccccc2)cc1
Potency [1]: inactive
Potency [2]: inactive
Potency [3]: inactive
Potency [4]: inactive
outcome [5]: inactive
Potency [6]: inactive
Potency [9]: inactive

C[CH2][Hg][N]1C(=O)C2C(C1=O)C1(Cl)C(Cl)=C(Cl)C2(Cl)C1(Cl)Cl (stereo not drawn)
Potency [1]: 3.66 µM (active)
Potency [2]: 2.31 µM (active)
Potency [3]: 6.57 µM (active)
Potency [6]: 4.14 µM (active)
Potency [8]: 11.6 µM (active)
Potency [9]: 13 µM (active)

CC(O)C#N (stereo not drawn)
Potency [1]: inactive
Potency [2]: inactive
Potency [3]: inactive
outcome [5]: inactive
Potency [6]: inactive
Potency [7]: inactive
Potency [8]: inactive
Potency [9]: inactive
